From PubChem BioAssay (NCATS)
Inconclusive results are not listed. More than one record can exist for a structure, and the calls need not agree. Activity calls are given as the source filed them. Calls follow the shape of the dose curve; as a rule, active = well fitted curve in the direction sought with a large enough effect; inconclusive = small, poorly fitted or top-dose-only effect, or another doubt; inactive = no such curve, though single readings can be large; an effect the other way counts as inactive or inconclusive.

Legend:
Hek293T = test: Primary qHTS to identify gynecologic anti-cancer compounds using libraries of approved drugs and bioactive compounds (AID 1345084); settings: Gynecologic cancer cell panel viability, ATPlite luminescence, 48 h, control line for the selectivity index; series mostly up to 57.5 µM; also: nearly all actives have a fitted effect of over 55% in size
Outline: (§1)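 Cell viability after 48 h drug treatment, ATPlite luminescence readout; five doses.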

Tov-21-G = test: as above; settings: Gynecologic cancer cell panel viability, ATPlite luminescence, 48 h; series mostly up to 57.5 µM
Outline: as §1

Tov112D = test: as above; settings: Gynecologic cancer cell panel viability, ATPlite luminescence, 48 h; series mostly up to 57.5 µM
Outline: as §1

JEG-3 = test: as above; settings: Gynecologic cancer cell panel viability, ATPlite luminescence, 48 h; series mostly up to 57.5 µM
Outline: as §1

OV90 = test: as above; settings: Gynecologic cancer cell panel viability, ATPlite luminescence, 48 h; series mostly up to 57.5 µM
Outline: as §1

PA-1 = test: as above; settings: Gynecologic cancer cell panel viability, ATPlite luminescence, 48 h; series mostly up to 57.5 µM
Outline: as §1

[1] = Drug repurposing screens with cells derived from glioblastoma tumor samples (AID 1345199); settings: GBM patient neurospheres viability, ATP luminescence, 48 h; also: nearly all actives have a fitted effect of over 40% in size
Outline: (§2)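 Four patient lines of CD133+ GBM neurospheres were screened at several concentrations; hits were retested in those lines plus three slower-growing GBM lines, using 48-hour treatment and ATP-based viability.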

SKOV3 = test: Primary qHTS to identify gynecologic anti-cancer compounds using libraries of approved drugs and bioactive compounds (AID 1345084); settings: Gynecologic cancer cell panel viability, ATPlite luminescence, 48 h; series mostly up to 57.5 µM; also: nearly all actives have a fitted effect of over 55% in size
Outline: as §1

astro = test: Drug repurposing screens with cells derived from glioblastoma tumor samples (AID 1345199); settings: viability, ATP luminescence, 48 h; series mostly up to 45.9 µM; also: nearly all actives have a fitted effect of over 40% in size
Outline: as §2

[2] = at 45.9 µM (top of the series), tumour line B
[3] = at 45.9 µM (top of the series), tumour line D
[4] = at 46 µM (top of the series), tumour line A
[5] = at 46.1 µM (top of the series), tumour line C
% is scaled to controls: 0 for no effect and ±100 for the full control effect; potency is read from the fitted curve at half-maximal effect.

COC1CC(OC2CCC3(C)C(CCC4C3CCC3(C)C(C5=CC(=O)OC5)C(OC(C)=O)CC43O)C2)OC(C)C1OC1OC(CO)C(O)C(O)C1O (centres undefined)
active: Potency (Hek293T) 3.16 µM | Potency (Tov-21-G) 1.26 µM | Potency (Tov112D) 0.891 µM

CC(N)Cc1c[nH]c2ccccc12 (centres undefined)
inactive: Potency (Hek293T) | Potency (JEG-3) | Potency (OV90) | Potency (PA-1) | Potency (Tov-21-G) | Potency (Tov112D)

CCOc1ccc2c3c1O[C@H]1[C@@H](O)C=C[C@H]4[C@@H](C2)N(C)CC[C@@]341
inactive: activity, negative = cell killing [1, 2] -22.9%

COC1CC(O[C@H]2CC[C@]3(C=O)C4CC[C@]5(C)[C@@H](C6=CC(=O)OC6)CC[C@]5(O)[C@@H]4CC[C@]3(O)C2)OC(C)C1O[C@@H]1O[C@H](CO)[C@@H](O)[C@H](O)[C@H]1O (some centres undefined)
active: Potency (Hek293T) 0.501 µM | Potency (PA-1) 0.316 µM | Potency (SKOV3) 0.447 µM | Potency (Tov-21-G) 0.141 µM | Potency (Tov112D) 0.1 µM

CC(C)[C@@H](CN1CC[C@@](C)(c2cccc(O)c2)[C@@H](C)C1)NC(=O)[C@H]1Cc2ccc(O)cc2CN1
inactive: Potency (Hek293T) | Potency (JEG-3) | Potency (OV90) | Potency (PA-1) | Potency (Tov-21-G) | Potency (Tov112D)

Cc1c(Cl)cccc1S(=O)(=O)Nc1nc(CC(=O)N2CCN(C)CC2)cs1
inactive: Potency (Hek293T) | Potency (JEG-3) | Potency (OV90) | Potency (PA-1) | Potency (Tov-21-G) | Potency (Tov112D)

COc1ccccc1CN[C@H]1C2CCN(CC2)[C@H]1C(c1ccccc1)c1ccccc1
inactive: Potency (Hek293T) | Potency (JEG-3) | Potency (PA-1) | Potency (SKOV3) | Potency (Tov-21-G) | Potency (Tov112D)

S=C(S)N1CCNCC1
inactive: activity, negative = cell killing [1, 2] -3.67% | activity, negative = cell killing [1, 3] -4.89% | activity, negative = cell killing [1, 4] -30% | activity, negative = cell killing [1, 5] -13.9% | Potency (astro)

CN1c2ccccc2C(NCCCCCCC(=O)O)c2ccc(Cl)cc2S1(=O)=O (centres undefined)
inactive: activity, negative = cell killing [1, 2] -13.7% | activity, negative = cell killing [1, 3] 2.81% | activity, negative = cell killing [1, 4] -22.5% | activity, negative = cell killing [1, 5] -20.5%

C[N+]1([O-])[C@@H]2CC(OC(=O)[C@H](CO)c3ccccc3)C[C@H]1[C@@H]1O[C@@H]12 (some centres undefined)
inactive: activity, negative = cell killing ([1]; at 20 µM (top of the series), tumour line C) 3.96% | activity, negative = cell killing ([1]; at 21.2 µM (top of the series), tumour line B) 5.23% | activity, negative = cell killing ([1]; at 21.2 µM (top of the series), tumour line D) -9% | activity, negative = cell killing [1, 2] -10.9% | activity, negative = cell killing [1, 3] -17.4% | activity, negative = cell killing [1, 5] 30.8% | Potency (astro)

CCOC(=O)c1ccccc1C(=O)OCC
inactive: activity, negative = cell killing [1, 2] -8.14% | activity, negative = cell killing [1, 3] -11.3% | activity, negative = cell killing [1, 4] -28.3% | activity, negative = cell killing [1, 5] 0.324% | Potency (astro)

CCC1(c2ccccc2)C(=O)NC(=O)NC1=O
inactive: activity, negative = cell killing [1, 2] -10.3% | activity, negative = cell killing [1, 3] 2.64% | activity, negative = cell killing [1, 4] -5.16% | activity, negative = cell killing [1, 5] 3.61% | Potency (astro)

O[C@H]1[C@H]2[C@H](O)CCCN2C[C@H]1O
inactive: activity, negative = cell killing [1, 2] 0.771% | activity, negative = cell killing [1, 3] -7.2% | activity, negative = cell killing [1, 4] -40.5% | activity, negative = cell killing [1, 5] -19.9% | Potency (astro)

CCN(CC)C(=O)/C(Cl)=C(\C)OP(=O)(OC)OC
inactive: activity, negative = cell killing [1, 2] 1.79% | activity, negative = cell killing [1, 3] -19.8% | activity, negative = cell killing [1, 4] -32% | activity, negative = cell killing [1, 5] 1.99% | Potency (astro)

OC[C@@H](O)[C@H]1O[C@@H]2O[C@@H](C(Cl)(Cl)Cl)O[C@@H]2[C@H]1O
inactive: activity, negative = cell killing [1, 2] -12.9% | activity, negative = cell killing [1, 3] -1.55% | activity, negative = cell killing [1, 4] -29.4% | activity, negative = cell killing [1, 5] 7.8% | Potency (astro)

CC(C)CCC(=O)O[C@H]1CC[C@H]2[C@@H]3CCC4=CC(=O)CC[C@]4(C)[C@H]3CC[C@]12C
inactive: activity, negative = cell killing [1, 5] -19.7%
active: Potency ([1]; tumour line A) 11.2 µM | Potency ([1]; tumour line B) 22.4 µM

CCC(N)Cc1c[nH]c2ccccc12 (centres undefined)
inactive: activity, negative = cell killing [1, 2] -19.3% | activity, negative = cell killing [1, 3] -10.1% | activity, negative = cell killing [1, 5] -22.2% | activity, negative = cell killing ([1]; at 108 µM (top of the series), tumour line B) -20.5% | activity, negative = cell killing ([1]; at 108 µM (top of the series), tumour line D) -20.7% | Potency (astro)
active: Potency ([1]; tumour line A) 31.6 µM

CCN(CC)C(=O)N[C@H]1C[C@@H]2c3cccc4[nH]cc(c34)C[C@H]2N(C)C1
active: Potency ([1]; tumour line A) 22.4 µM
inactive: activity, negative = cell killing [1, 2] -22.5% | activity, negative = cell killing [1, 3] -14.1% | activity, negative = cell killing [1, 5] -20.3% | Potency (astro)

CC(C)[C@@]1(NC(=O)[C@@H]2C[C@@H]3c4cccc5[nH]cc(c45)C[C@H]3N(C)C2)O[C@@]2(O)[C@@H]3CCCN3C(=O)[C@H](Cc3ccccc3)N2C1=O
active: Potency ([1]; tumour line A) 3.16 µM
inactive: activity, negative = cell killing [1, 5] 9.68%

Cc1ccccc1-n1c(C)nc2ccccc2c1=O
inactive: activity, negative = cell killing [1, 2] -8.69% | activity, negative = cell killing [1, 3] -13.3% | activity, negative = cell killing [1, 5] -24.2% | activity, negative = cell killing ([1]; at 91.6 µM (top of the series), tumour line B) -8.55% | activity, negative = cell killing ([1]; at 91.6 µM (top of the series), tumour line D) -15.5% | activity, negative = cell killing ([1]; at 99.2 µM (top of the series), tumour line C) -4.7% | Potency (astro)
active: Potency ([1]; tumour line A) 44.7 µM

C[C@]12CC[C@H]3[C@@H](CCC4=C(Cl)C(=O)CC[C@@]43C)[C@@H]1CC[C@@H]2O
active: Potency ([1]; tumour line A) 12.6 µM
inactive: activity, negative = cell killing [1, 2] -16.4% | activity, negative = cell killing [1, 3] -29.9%

CC(=O)[C@H]1CC[C@H]2[C@@H]3CC[C@@H]4C[C@H](O)CC[C@]4(C)[C@H]3CC[C@]12C
inactive: activity, negative = cell killing [1, 2] -17.7%
active: Potency ([1]; tumour line D) 17.8 µM
